Unmarked numbers belong to inactive results.
Key:
Test in all cases: log2 ratio of Biotin-Ahx-Ub-VS probe labelling (fragment/DMSO); higher = less target engagement (more negative = stronger competition), active = hit call of the paper (q ≤ 0.05, log2 ratio ≤ -1)
Settings in all cases: compound concentration: 200 uM; treatment time: 3 h
USP19 = target: T1, USP19 (UniProt O94966)
T1 sequence (whole entry): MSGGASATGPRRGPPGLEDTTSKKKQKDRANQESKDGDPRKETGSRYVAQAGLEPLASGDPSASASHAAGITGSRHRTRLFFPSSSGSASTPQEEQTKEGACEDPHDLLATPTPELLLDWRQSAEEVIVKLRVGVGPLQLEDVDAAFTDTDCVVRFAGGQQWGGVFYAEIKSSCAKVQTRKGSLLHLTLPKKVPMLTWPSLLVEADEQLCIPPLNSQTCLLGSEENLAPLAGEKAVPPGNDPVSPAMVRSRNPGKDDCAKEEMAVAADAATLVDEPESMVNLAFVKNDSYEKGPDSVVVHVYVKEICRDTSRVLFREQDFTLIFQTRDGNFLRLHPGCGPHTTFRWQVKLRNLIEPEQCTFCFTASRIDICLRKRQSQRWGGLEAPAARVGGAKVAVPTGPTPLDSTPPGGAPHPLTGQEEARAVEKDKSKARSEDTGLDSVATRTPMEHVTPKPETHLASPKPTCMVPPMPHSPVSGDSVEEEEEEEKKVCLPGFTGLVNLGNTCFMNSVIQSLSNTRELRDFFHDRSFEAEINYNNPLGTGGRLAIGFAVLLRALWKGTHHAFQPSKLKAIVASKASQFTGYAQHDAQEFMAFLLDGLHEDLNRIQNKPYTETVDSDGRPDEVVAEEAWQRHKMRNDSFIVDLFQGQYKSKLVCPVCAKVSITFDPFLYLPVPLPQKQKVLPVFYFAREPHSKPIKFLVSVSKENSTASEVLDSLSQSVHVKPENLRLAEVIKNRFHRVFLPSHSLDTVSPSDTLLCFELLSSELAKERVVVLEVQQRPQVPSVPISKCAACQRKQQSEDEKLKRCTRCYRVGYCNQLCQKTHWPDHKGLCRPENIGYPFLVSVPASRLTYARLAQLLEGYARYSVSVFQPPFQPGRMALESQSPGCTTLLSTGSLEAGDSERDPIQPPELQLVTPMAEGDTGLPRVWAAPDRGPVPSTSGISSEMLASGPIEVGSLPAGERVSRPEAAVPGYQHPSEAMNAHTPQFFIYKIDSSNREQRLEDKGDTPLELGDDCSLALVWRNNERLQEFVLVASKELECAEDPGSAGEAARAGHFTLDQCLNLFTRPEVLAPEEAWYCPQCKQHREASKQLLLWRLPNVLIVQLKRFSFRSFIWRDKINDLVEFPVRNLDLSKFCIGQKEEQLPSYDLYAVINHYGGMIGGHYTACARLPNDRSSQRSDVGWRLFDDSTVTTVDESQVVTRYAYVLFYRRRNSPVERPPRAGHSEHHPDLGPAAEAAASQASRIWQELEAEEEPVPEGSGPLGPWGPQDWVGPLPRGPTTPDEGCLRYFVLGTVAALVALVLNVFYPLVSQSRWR
Procedure, shortened: (§1)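 Fragment (200 µM) or vehicle was incubated for 3 h with triplicate HEK293T lysate samples of 495 µg, which were then treated with Biotin-Ahx-Ub-VS at 0.5 µM final for 1 h. Labelled DUBs were enriched on NeutrAvidin, digested with LysC and trypsin, and analysed by diaPASEF LC-MS/MS. Values are average log2 fragment/vehicle ratios from an unpaired t-test on global-median-normalised Spectronaut label-free quantities, using proteins with ≥2 unique peptides.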

USP24 = USP24 (UniProt Q9UPU5)
Procedure, shortened: as §1

USP25 = target: T2, USP25 (UniProt Q9UHP3)
T2 sequence (whole entry): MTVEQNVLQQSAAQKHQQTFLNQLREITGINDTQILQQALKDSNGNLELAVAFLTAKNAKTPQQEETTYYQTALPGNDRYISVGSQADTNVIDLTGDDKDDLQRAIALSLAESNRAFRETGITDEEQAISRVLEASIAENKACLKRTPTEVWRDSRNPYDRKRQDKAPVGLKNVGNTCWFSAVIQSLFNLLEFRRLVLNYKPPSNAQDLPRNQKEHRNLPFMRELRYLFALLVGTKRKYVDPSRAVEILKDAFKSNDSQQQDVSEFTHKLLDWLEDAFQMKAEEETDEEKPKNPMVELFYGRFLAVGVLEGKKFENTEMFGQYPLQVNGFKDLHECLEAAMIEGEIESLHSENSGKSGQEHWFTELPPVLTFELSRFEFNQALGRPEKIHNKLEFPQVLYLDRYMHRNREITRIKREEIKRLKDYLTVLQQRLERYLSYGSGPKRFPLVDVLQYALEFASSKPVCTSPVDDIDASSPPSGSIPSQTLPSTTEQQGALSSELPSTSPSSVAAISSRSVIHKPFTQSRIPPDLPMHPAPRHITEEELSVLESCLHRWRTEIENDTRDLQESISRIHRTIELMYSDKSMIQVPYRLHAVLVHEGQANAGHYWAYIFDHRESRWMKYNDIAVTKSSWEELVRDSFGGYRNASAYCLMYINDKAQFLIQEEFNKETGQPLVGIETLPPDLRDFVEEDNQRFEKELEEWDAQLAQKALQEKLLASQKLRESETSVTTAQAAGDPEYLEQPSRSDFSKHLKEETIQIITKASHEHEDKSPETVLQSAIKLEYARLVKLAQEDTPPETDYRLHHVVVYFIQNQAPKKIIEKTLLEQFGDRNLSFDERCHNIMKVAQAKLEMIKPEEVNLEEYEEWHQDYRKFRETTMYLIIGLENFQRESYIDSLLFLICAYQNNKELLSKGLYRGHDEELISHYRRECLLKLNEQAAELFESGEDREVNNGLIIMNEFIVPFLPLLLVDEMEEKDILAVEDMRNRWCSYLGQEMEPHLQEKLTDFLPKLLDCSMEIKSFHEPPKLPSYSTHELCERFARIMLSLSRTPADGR
Procedure, shortened: as §1

USP28 = target: T3, USP28 (UniProt Q96RU2)
T3 sequence (whole entry): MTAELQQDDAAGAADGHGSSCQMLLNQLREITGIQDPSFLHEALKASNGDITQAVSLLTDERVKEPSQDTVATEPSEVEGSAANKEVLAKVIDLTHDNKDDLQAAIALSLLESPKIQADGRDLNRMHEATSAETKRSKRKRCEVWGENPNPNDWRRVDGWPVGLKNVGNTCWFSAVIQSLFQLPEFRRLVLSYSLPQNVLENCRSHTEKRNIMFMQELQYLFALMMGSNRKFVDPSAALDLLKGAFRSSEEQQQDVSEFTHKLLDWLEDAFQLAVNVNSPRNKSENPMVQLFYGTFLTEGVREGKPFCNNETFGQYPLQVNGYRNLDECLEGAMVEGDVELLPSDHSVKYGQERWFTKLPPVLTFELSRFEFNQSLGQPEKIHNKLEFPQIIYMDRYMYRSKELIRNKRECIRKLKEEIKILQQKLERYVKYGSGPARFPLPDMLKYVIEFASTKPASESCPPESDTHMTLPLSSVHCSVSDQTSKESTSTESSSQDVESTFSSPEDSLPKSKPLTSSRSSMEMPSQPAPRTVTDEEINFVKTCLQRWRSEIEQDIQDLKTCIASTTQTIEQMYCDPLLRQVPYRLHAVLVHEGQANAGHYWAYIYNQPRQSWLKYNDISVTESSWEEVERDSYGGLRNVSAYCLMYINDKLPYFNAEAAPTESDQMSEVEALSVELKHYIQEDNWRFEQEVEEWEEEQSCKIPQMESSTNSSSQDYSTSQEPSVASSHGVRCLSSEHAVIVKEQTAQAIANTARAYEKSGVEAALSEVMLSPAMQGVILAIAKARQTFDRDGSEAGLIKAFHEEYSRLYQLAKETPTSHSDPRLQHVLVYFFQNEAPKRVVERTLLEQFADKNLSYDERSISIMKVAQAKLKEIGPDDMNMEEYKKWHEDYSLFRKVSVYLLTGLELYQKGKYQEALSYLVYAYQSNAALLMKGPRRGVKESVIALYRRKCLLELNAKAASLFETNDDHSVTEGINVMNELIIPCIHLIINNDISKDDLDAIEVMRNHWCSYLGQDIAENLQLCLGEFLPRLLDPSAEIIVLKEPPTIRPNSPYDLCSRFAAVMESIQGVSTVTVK
Procedure, shortened: as §1

Sequence of USP24 (Q9UPU5 whole entry): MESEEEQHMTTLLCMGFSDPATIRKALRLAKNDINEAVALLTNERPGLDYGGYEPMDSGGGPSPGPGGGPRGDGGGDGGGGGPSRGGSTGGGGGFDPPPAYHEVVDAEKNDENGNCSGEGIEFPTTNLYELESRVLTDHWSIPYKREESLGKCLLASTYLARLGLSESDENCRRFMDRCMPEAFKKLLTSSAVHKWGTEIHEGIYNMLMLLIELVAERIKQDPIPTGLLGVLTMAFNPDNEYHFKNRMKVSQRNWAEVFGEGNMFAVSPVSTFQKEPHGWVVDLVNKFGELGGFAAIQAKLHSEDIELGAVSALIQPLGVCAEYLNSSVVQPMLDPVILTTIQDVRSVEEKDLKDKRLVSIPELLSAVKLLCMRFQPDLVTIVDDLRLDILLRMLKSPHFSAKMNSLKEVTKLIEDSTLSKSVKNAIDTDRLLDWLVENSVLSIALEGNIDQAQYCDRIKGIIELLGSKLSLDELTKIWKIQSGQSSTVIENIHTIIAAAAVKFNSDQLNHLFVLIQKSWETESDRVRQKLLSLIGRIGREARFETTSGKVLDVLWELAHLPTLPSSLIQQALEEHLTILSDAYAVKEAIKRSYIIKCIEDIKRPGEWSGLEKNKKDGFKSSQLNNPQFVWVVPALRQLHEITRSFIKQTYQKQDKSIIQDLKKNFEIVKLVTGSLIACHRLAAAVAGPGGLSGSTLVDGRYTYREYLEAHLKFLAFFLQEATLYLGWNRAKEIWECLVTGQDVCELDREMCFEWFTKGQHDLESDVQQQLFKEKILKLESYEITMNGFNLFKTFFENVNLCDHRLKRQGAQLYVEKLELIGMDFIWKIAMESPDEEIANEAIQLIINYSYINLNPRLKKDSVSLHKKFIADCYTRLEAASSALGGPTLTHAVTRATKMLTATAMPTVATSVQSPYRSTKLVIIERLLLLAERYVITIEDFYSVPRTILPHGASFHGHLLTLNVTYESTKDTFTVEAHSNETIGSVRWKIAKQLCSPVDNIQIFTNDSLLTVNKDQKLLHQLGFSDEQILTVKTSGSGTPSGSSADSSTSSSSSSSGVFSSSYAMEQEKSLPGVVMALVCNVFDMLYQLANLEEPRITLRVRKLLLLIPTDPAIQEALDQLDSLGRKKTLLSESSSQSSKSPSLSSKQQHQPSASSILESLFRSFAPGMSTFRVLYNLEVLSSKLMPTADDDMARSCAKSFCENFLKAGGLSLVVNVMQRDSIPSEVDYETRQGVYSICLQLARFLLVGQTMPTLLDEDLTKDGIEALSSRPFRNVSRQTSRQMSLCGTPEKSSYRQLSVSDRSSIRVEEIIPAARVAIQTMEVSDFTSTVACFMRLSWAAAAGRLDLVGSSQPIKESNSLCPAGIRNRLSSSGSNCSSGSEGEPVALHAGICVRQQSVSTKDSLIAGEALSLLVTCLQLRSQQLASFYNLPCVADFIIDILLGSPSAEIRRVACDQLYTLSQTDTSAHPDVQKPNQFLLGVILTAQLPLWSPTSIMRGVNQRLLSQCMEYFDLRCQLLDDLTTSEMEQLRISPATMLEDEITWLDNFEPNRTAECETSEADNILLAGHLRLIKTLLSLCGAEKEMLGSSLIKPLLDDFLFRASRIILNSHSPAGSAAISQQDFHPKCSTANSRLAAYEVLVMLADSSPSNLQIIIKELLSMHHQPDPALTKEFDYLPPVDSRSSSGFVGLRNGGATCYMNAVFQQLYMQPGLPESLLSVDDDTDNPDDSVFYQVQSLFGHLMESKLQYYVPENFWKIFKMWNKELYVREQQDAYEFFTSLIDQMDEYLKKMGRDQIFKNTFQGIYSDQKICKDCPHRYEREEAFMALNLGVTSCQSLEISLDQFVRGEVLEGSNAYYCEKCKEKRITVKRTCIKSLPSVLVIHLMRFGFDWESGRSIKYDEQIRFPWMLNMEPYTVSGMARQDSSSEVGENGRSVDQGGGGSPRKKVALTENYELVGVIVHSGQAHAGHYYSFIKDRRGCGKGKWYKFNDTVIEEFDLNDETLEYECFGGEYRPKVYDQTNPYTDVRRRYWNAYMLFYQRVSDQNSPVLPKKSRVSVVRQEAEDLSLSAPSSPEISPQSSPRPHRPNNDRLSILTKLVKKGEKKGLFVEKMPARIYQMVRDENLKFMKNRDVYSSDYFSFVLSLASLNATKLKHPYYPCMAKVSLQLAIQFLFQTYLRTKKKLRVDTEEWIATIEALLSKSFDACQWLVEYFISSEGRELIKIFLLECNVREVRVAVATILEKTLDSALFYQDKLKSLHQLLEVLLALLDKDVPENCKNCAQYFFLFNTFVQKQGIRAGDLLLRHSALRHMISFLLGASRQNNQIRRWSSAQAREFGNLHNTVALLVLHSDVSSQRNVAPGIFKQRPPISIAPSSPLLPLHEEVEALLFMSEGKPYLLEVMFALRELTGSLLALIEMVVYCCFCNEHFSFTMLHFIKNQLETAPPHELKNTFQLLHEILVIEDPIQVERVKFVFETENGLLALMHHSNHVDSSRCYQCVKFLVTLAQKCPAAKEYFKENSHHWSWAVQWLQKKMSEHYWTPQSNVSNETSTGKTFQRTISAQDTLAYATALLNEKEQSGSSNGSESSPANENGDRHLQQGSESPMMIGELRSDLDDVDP

Structure (SMILES): Cc1conc1C1CN(C(=O)CCl)C1
- log2 ratio of Biotin-Ahx-Ub-VS probe labelling (USP19): -1.19 (active)
- log2 ratio of Biotin-Ahx-Ub-VS probe labelling (USP24): -1.11 (active)
- log2 ratio of Biotin-Ahx-Ub-VS probe labelling (USP25): -0.81
- log2 ratio of Biotin-Ahx-Ub-VS probe labelling (USP28): -1.16 (active)

From the supplement of paper PMC11732987, “Enantioselective OTUD7B fragment discovery through chemoproteomics screening and high-throughput optimisation” (Communications Chemistry, 2025)
